Bioassay records from PubChem BioAssay.
RGS8-Gao: modulates binding of RGS8 to human Galphao; P09471; multiplexed bead flow cytometry; actives lie on both sides; response (percent of control binding), % at 10 µM; 0.34% of 220,000 active; AID 1423; in the data active means response below about 60% or above about 140%; inactive means in between;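 further: Galphao activated as the GDP aluminium fluoride complex binding bead-coupled RGS8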
Target sequence (P09471 whole entry, looked up): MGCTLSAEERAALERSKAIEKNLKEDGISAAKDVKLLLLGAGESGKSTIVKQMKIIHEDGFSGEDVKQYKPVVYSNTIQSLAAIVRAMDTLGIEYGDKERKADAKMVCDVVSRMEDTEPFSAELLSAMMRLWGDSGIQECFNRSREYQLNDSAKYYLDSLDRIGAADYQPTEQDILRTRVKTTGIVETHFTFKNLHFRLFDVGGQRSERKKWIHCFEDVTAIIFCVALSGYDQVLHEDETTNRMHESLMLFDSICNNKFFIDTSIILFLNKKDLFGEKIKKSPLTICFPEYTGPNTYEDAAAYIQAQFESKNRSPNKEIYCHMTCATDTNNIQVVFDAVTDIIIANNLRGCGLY
Avidin fluor: compound fluoresces at 488/530 nm on avidin beads. compound fluorescence 488/530 nm, flow cytometry; stronger effect = higher value. fluorescence (KMESF) at 10 µM. 0.38% of 220,000 active; in the data active means fluorescence above about 47
GSH bead fluor: compound fluoresces at 488/530 nm on GSH beads. GSH beads flow cytometry, compound fluorescence 488/530 nm; stronger effect = higher value. 0.25% of 190,000 active. AID 1776. fluorescence (KMESF) at 10 µM; in the data active means fluorescence above about 89;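 further: glutathione beads carrying GST-tagged Bcl family fusion proteins plus one bare bead set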
RGS7-Gao reg: regulators of human RGS7-Galphao interaction; binding response (% of control), % at 10 µM; AID 1439; 0.35% of 220,000 active; Multiplexed bead flow cytometry, RGS7-Galphao binding; actives lie on both sides; in the data active means binding response below about 49% or above about 150%; inconclusive means no clear call, values can overlap the other calls; inactive means in between;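 further: fluorescent Galphao held in activated GDP-AlF4 state binding bead-coupled RGS7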
RGS16-Gao HTS: modulates binding between human RGS16 and Galphao; O15492+P09471; bead-based flow cytometry RGS16-Galphao binding, fluorescence; actives lie on both sides; 0.38% of 220,000 active; binding response (% of control), % at 10 µM;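 further: Galphao activated by GDP with aluminum fluoride before binding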
Target sequence (O15492 whole entry, looked up): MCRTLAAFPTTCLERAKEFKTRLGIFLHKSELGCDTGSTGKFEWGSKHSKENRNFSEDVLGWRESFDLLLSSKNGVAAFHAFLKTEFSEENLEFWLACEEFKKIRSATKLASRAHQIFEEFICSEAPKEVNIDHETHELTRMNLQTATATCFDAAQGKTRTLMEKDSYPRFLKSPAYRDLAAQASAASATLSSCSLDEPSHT
Target sequence (P09471 whole entry, looked up): as the sequence (P09471 whole entry, looked up) above
RGS4-Gao reg: modulates binding of RGS4 to human Galphao. P09471. Multiplexed bead flow cytometry; actives lie on both sides. binding response (% of control), % at 10 µM. 0.33% of 220,000 active. AID 1415; in the data active means binding response below about 49% or above about 150%; inactive means in between;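 further: fluorescent Galphao activated with aluminum fluoride binding bead-coupled RGS4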
RGS4-Gao HTS: regulators of human RGS4-Galphao interaction; 99% of 1,600 active; multiplexed bead flow cytometry, RGS–Galpha-o binding; RGS4–Galpha-o binding response, % at 10 µM; shares compounds with RGS16-Gao HTS;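 further: fluorescently labeled Galpha-o bound to GDP with aluminium fluoride binding biotinylated RGS beads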
Biotin-avidin: biotin-avidin bead binding disruption counter-screen. shares compounds with RGS16-Gao HTS. streptavidin beads, fluorescein-biotin binding, flow cytometry. inhibition, % at 10 µM. 1,700 tested, under 10 active. AID 1783;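 active means inhibition above 50%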;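 further: median green fluorescence of gated singlet beads compared with DMSO control wells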
RGS8-Gao single: confirmation of regulators of human RGS8-Galphao interaction; shares compounds with RGS16-Gao HTS; bead-based flow cytometry RGS8-Galphao binding, fluorescence; actives lie on both sides; binding response (% of control), % at 10 µM; 3% of 1,700 active; AID 1836; in the data active means binding response below about 72% or above about 130%; inactive means in between;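 further: Galphao activated as GDP AlF4 complex before binding bead RGS8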
RGS7-Gao confirm: confirmation of regulators of human RGS7-Galphao interaction. shares compounds with RGS16-Gao HTS. bead-based flow cytometry RGS7-Galphao binding; actives lie on both sides. 7.8% of 1,700 active. AID 1837. response (percent of control binding), % at 10 µM; in the data active means response below about 75% or above about 130%; inactive means in between;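 further: fluorescent Galphao activated with GDP and aluminum fluoride binding bead-coupled RGS7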
RGS16-Gao single: confirmation of regulators of human RGS16-Galphao interaction; shares compounds with RGS16-Gao HTS; bead-based flow cytometry, RGS16-Galphao binding; actives lie on both sides; response (% of control binding), % at 10 µM; 4% of 1,700 active; AID 1838; in the data active means response below about 74% or above about 130%; inactive means in between;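 further: Galphao activated as the GDP aluminium fluoride complex binding bead-coupled RGS16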
RGS4-Gao single: confirmation of regulators of human RGS4-Galphao interaction | binding response (% of control), % at 10 µM | 4% of 1,700 active | shares compounds with RGS16-Gao HTS | RGS4-Galphao binding, multiplexed bead flow cytometry; actives lie on both sides | AID 1840; in the data active means binding response below about 74% or above about 130%; inactive means in between
RGS19-Gao conf: RGS19-Galphao interaction regulation, single point confirmation | shares compounds with RGS16-Gao HTS | bead-based flow cytometry RGS19-Galphao binding; actives lie on both sides | response (percent of control binding), % at 10 µM | 5% of 1,700 active; in the data active means response below about 50% or above about 160%; inactive means in between
Of the large screens only hits and unclear results are named; the others gave an inactive call (follow-up assays come after a bar, where shown); [ ] = remark or other dose. Hits are enriched below; roughly 1.2% of the tested compounds scored in any of these assays. Unless noted, how the calls were made is not given here.

CCCCNC(=O)CN(CCc1ccccc1)S(C)(=O)=O	RGS4-Gao reg 169[activator] | Biotin-avidin inactive | RGS8-Gao single inactive | RGS7-Gao confirm inactive | RGS16-Gao single inactive | RGS4-Gao single inactive | RGS19-Gao conf inactive
C/C(=N\NC(=O)Cc1cccn1C)c1cccc2ccccc12	none
COc1ccc2nc(N/C(N)=N/C(=S)Nc3cccc(C)c3)nc(C)c2c1	none (no result: RGS8-Gao, Avidin fluor, RGS7-Gao reg, RGS16-Gao HTS, RGS4-Gao reg)
O=C(Nc1ccc(Cl)cc1Cl)C1=Cc2ccccc2OC1	none
O=C(NCCO)Nc1ccc2nc(-c3ccco3)c(-c3ccco3)nc2c1	RGS8-Gao 48.3, RGS7-Gao reg 39.5, RGS16-Gao HTS 17.5 | RGS4-Gao HTS 66.2
O=C1c2ccccc2C(=O)N1CCN1CCOCC1	Avidin fluor 233, RGS7-Gao reg 259[activator] | RGS4-Gao HTS 92
O=C1CC(N2CCN(c3ccc(F)cc3)CC2)C(=O)N1c1ccc2c(c1)OCO2 (stereo not given)	none
Cc1ccc(S(=O)(=O)NCCc2nnc3ccc(SCC(=O)Nc4nc5ccccc5s4)nn23)cc1	RGS16-Gao HTS 177[activator] | RGS4-Gao HTS 105 | Biotin-avidin inactive | RGS8-Gao single inactive | RGS7-Gao confirm inactive | RGS16-Gao single inactive | RGS4-Gao single inactive | RGS19-Gao conf inactive
COc1ccc(C(CNC(=O)c2cc3ccccc3o2)N2CCCCC2)cc1 (stereo not given)	none
COc1cccc(NC(=O)N(CCCN2CCOCC2)C(C)c2cc3ccccc3o2)c1 (stereo not given)	none
CCCCNC(=O)CSc1nc2ccsc2c(=O)n1CCCC(=O)NCCc1ccc(S(N)(=O)=O)cc1	none
O=C(NCCSCc1ccc(Cl)cc1Cl)c1ccc(CN2CCOCC2)cc1	RGS8-Gao 13, RGS7-Gao reg -2.0, RGS16-Gao HTS -10, RGS4-Gao reg -21 | Biotin-avidin inactive | RGS8-Gao single inactive | RGS7-Gao confirm inactive | RGS16-Gao single inactive | RGS4-Gao single inactive | RGS19-Gao conf inactive
CCOc1ccc(/C=C/C(=O)c2ccccc2)cc1	RGS8-Gao 23, RGS7-Gao reg inconclusive, RGS16-Gao HTS -3.6, RGS4-Gao reg -8.9 (no result: GSH bead fluor) | Biotin-avidin inactive | RGS8-Gao single inactive | RGS7-Gao confirm inactive | RGS16-Gao single inactive | RGS4-Gao single inactive | RGS19-Gao conf inactive
COc1ccccc1OCCOCCOc1ccc(C)cc1[N+](=O)[O-]	RGS16-Gao HTS 295[activator] | RGS4-Gao HTS 116 | Biotin-avidin inactive | RGS8-Gao single inactive | RGS7-Gao confirm inactive | RGS16-Gao single inactive | RGS4-Gao single inactive | RGS19-Gao conf inactive
Cc1ccc(N(CC(O)Cn2nc(C)cc2C)S(=O)(=O)c2ccc3ccccc3c2)cc1 (stereo not given)	none
COc1cccc(C(=O)NC(=S)Nc2nnn(C)n2)c1	none
Cc1noc(C)c1CSc1ncnc2sc(C)c(C)c12	none (no result: Avidin fluor, RGS7-Gao reg, RGS16-Gao HTS) | Biotin-avidin inactive | RGS8-Gao single inactive | RGS7-Gao confirm inactive | RGS16-Gao single inactive | RGS4-Gao single inactive | RGS19-Gao conf inactive
N/C(=N\OC(=O)c1ccco1)c1ccc(Cl)cc1	Avidin fluor 63, RGS7-Gao reg 164[activator] | RGS4-Gao HTS 109 | Biotin-avidin inactive | RGS8-Gao single inactive | RGS7-Gao confirm inactive | RGS16-Gao single inactive | RGS4-Gao single inactive | RGS19-Gao conf inactive
Cc1cccc(N=Cc2[nH]c3ccc(Br)c(Cl)c3c2O)c1	RGS7-Gao reg 153[activator] | RGS4-Gao HTS 142
CCOc1ccc(Br)cc1-c1noc(-c2cccs2)n1	RGS8-Gao 8.4, RGS7-Gao reg 12, RGS4-Gao reg 21 | Biotin-avidin inactive | RGS8-Gao single inactive | RGS7-Gao confirm inactive | RGS16-Gao single inactive | RGS4-Gao single inactive | RGS19-Gao conf inactive
CCCc1ccc(OC(=O)c2ccc(O)cc2Cl)cc1	none
Cc1c(C(=O)N/N=C/c2ccc(N(C)C)cc2)[nH]c2ccc(Cl)cc12	RGS16-Gao HTS 23 | RGS4-Gao HTS 94 | Biotin-avidin inactive | RGS8-Gao single inactive | RGS7-Gao confirm inactive | RGS16-Gao single inactive | RGS4-Gao single inactive | RGS19-Gao conf inactive
O=c1ccc2cc(O)c(O)cc2o1	RGS8-Gao 59 | RGS4-Gao HTS 57 | Biotin-avidin inactive | RGS8-Gao single inactive | RGS7-Gao confirm inactive | RGS16-Gao single inactive | RGS4-Gao single inactive | RGS19-Gao conf inactive
c1cncc(CSc2ccc(-c3ccc4c(c3)OCO4)nn2)c1	none
Clc1cccc(-c2cc3nc4c(c(N5CCOCC5)n3n2)CCCC4)c1	none
COc1cc2c3nnc(-c4ccc(F)cc4)c-3cn(Cc3ccccc3)c2cc1OC	none
O=C(NCc1ccco1)c1ccc2snnc2c1	Avidin fluor 187, RGS7-Gao reg 188[activator] | RGS4-Gao HTS 114 | Biotin-avidin inactive | RGS8-Gao single inactive | RGS7-Gao confirm inactive | RGS16-Gao single inactive | RGS4-Gao single inactive | RGS19-Gao conf inactive
CCOC(=O)c1sc(NC(=O)COC(=O)C(CCSC)NC(C)=O)nc1C (stereo not given)	RGS16-Gao HTS 9.0 | RGS4-Gao HTS 86 | Biotin-avidin inactive | RGS8-Gao single inactive | RGS7-Gao confirm inactive | RGS16-Gao single inactive | RGS4-Gao single inactive | RGS19-Gao conf inactive
COC(=O)CC1C(=O)NCCN1C(=O)Nc1ccc(Cl)c(Cl)c1 (stereo not given)	none (no result: RGS8-Gao, RGS7-Gao reg, RGS16-Gao HTS) | Biotin-avidin inactive | RGS8-Gao single inactive | RGS7-Gao confirm inactive | RGS16-Gao single inactive | RGS4-Gao single inactive | RGS19-Gao conf inactive
Cc1ccc(S(=O)(=O)N2CCOCC2)cc1C(=O)NCCCn1ccnc1	none
